Measurements from PubChem BioAssay (Tox21).
Results filed as inconclusive are left out. Entries that show only a call come without a potency. The source made the active and inactive calls. Calls come from the whole dose curve.

target: Beta-2 adrenergic receptor (Homo sapiens) (UniProt P07550); assay: Adrenergic beta2 receptor (ADRB2) small molecule antagonists, cell-based qHTS assay (AID 1963592); conditions: CHO-ADRB2 cells, isoproterenol-stimulated cAMP HTRF ratio, 0.5 h; series mostly up to 92.4 µM; note: nearly all actives have a fitted effect of over 50% in size
Description: U.S. Tox21 Program National Center for Advancing Translational Sciences [NCATS] Division of Preclinical Innovation [DPI] U.S. Environmental Protection Agency [EPA] National Institutes of Environmental Health Sciences [NIEHS] National Toxicology Program [NTP] U.S. Food and Drug Administration [FDA] Tox21 Assay Overview: Beta adrenergic receptors (Beta-ARs) belong to the G-protein coupled receptor (GPCR) superfamily, includes three subtypes - beta1, beta2, and beta3. Beta1-AR is the predominant receptor subtype expressed in the heart, and beta2-AR is expressed in the kidney, lung, blood vessel and in the heart, and beta3 is found in the adipocytes. Beta1 and 2 ARs couple to Gs protein and elevate cyclic adenosine mono phosphate (cAMP), which activates protein kinase A and leads to the downstream signaling responsible for the physiological actions. Beta-AR agonists or antagonists are the most prescribed therapeutic agents for heart failure and asthma, and these were one of the first target receptors for the rational drug design. Tox21 10K compound library was screened using the cAMP-Gs dynamic assay (Cisbio Bioassays, Shelton, CT) to identify agonists/antagonists of the Gs-coupled human adrenergic, beta2 receptor (ADRB2) in the CHO-ADRB2 cell line (Codex BioSolutions, Inc. Gaithersburg, MD), which stably over-expresses ADRB2. The principle of cAMP-Gs dynamic assay is based on HTRF technology, which facilitates the fluorescence resonance energy transfer (FRET) between donor Europium cryptate and acceptor d2-labeled cAMP. The cAMP generated within cells competes with the red acceptor, d2-labled cAMP, for binding to the monoclonal anti-cAMP-cryptate (Europium donor). An increase in intracellular cAMP leads to the disruption of FRET signal, and the signal is inversely proportional to the cAMP concentration. Propranolol HCl (Sigma-Aldrich, St. Louis, MO) was used as a positive control in the screening.
Tox21 Assay Protocol Summary: CHO-ADRB2 cells were dispensed at 1,000/well in 4uL assay medium into white/solid 1536-well plates (Greiner Bio-One North America Inc., Monroe, NC) using a Multidrop Combi dispenser (ThermoFisher Scientific, Waltham, MA). The assay plates were incubated at 37C and 5% CO2 for an overnight (18-20hr). Then positive control and test compounds dissolved in DMSO were transferred to the assay plates at 23nL using a Pintool station (Wako, San Diego, CA). Following the compound and positive control transfer, 1uL agonist-stimulation mix containing 1nM Isoproterenol HCl, 100uM IBMX and 25uM Ro-20-1724 was added to each well of the assay plates using BioRAPTR Flying Reagent Dispenser (FRD, Beckman Coulter, Brea, CA). The assay plates were incubated at room temperature for 0.5hr. Then 2.5ul each d2-labled cAMP and anti-cAMP-cryptate solutions were added separately to each well of the assay plates using an FRD and the assay plates were incubated at room temperature for 1hr. The fluorescence signal was measured at two different wavelengths (665nm and 615nm) using an Envision plate reader (Perkin Elmer, Shelton, CT). Data were expressed as the ratio of 665 nm/615 nm.

Beta-2 adrenergic receptor (Homo sapiens), sequence (P07550 whole entry, looked up): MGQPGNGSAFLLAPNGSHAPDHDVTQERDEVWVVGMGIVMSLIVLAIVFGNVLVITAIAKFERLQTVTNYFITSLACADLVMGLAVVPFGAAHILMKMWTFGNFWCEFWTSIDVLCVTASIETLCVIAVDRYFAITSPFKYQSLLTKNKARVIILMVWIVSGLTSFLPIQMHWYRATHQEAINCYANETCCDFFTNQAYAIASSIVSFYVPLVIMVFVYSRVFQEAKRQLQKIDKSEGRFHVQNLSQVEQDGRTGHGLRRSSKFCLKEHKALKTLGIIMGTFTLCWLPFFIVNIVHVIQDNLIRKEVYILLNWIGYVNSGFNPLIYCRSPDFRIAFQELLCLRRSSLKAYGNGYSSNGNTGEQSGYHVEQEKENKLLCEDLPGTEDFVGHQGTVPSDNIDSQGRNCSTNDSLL

SMILES | Potency
CC(Oc1cccc(Cl)c1)C(=O)O (stereo not given) | inactive
CCS(=O)(=O)CCSP(=O)(OC)OC | inactive
CC[C@]1(O)CC[C@H]2[C@@H]3CCC4=CCCC[C@@H]4[C@H]3CC[C@@]21C | inactive
COC(=O)c1cc(Oc2ccc(Cl)cc2Cl)ccc1[N+](=O)[O-] | inactive
CC1CN1P(=O)(N1CC1C)N1CC1C (stereo not given) | inactive
CCNC(=O)NC(=O)/C(C#N)=N/OC | inactive
O=C1C=CC(=O)c2ccccc21 | inactive
CCSC(=O)N(CC)C1CCCCC1 | inactive
CC1=NNC(=O)N(/N=C/c2cccnc2)C1 | inactive
O=S1(=O)OCCO1 | inactive
CCOP(=S)(OCC)SCSCC | inactive
NS(=O)(=O)C(F)(F)C(F)(F)C(F)(F)C(F)(F)C(F)(F)C(F)(F)C(F)(F)C(F)(F)F | inactive
CN1C[C@@H](NS(=O)(=O)N(C)C)C[C@@H]2c3cccc4c3c(cn4C)C[C@H]21 | inactive
CC(C)N(C(=O)SC/C(Cl)=C/Cl)C(C)C | inactive
C[N+](C)(C)CCOC(=O)C(O)(c1ccccc1)c1ccccc1 | inactive
CCOC(=O)CBr | inactive
CC(C)(c1ccccc1)c1ccc(O)cc1 | inactive
O=[N+]([O-])c1cc(C(F)(F)F)c(Cl)c([N+](=O)[O-])c1Cl | inactive
Brc1cccc(-c2ccccc2)c1 | inactive
Cc1ccc2ccccc2c1C | inactive

SMILES | Potency
[Cl][Sb]([Cl])[Cl] | inactive
ClSC(Cl)(Cl)Cl | inactive
ClCCCCl | inactive
CN1[C@@H]2CC[C@H]1CC(OC(=O)c1cc(Cl)cc(Cl)c1)C2 (stereo not given in full) | inactive
C[C@H](N)C(=O)c1ccccc1 | inactive
CCOC(C(=O)OCCN(C)C)(c1ccccc1)c1ccccc1 | inactive
CCN(C(C)=O)c1cccc(-c2ccnc3c(C#N)cnn23)c1 | inactive
CC(=O)OC(c1ccccc1)C(Cl)(Cl)Cl (stereo not given) | inactive
ClC(Br)Br | inactive
O=S(=O)(Cl)c1ccccc1 | inactive
Cc1ccn2nc(S(=O)(=O)Nc3c(F)cccc3F)nc2n1 | inactive
C=C(Cl)Cl | inactive
CCN(CC)C(C)C(=O)c1ccccc1 (stereo not given) | inactive
CCC(C)(NC(=O)c1cc(Cl)c(C)c(Cl)c1)C(=O)CCl (stereo not given) | inactive
CN1CCC(O)(c2ccc(F)cc2)C(C(=O)c2ccc(F)cc2)C1 (stereo not given) | inactive
CNC(=O)O/N=C(\C)SC | inactive
CCC1(CCC(C)C)C(=O)NC(=O)NC1=O | inactive
CCC(C(N)=O)N1CCCC1=O (stereo not given) | inactive
Brc1ccccc1 | inactive
O=[N+]([O-])c1cccc(CCl)c1 | inactive
